Experimental data as given in PubChem BioAssay AID492989 (National Center for Advancing Translational Sciences (NCATS), 2010).
Active and inactive are the calls of the source.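 The calls were made as follows: active = clear inhibition seen at one or more tested concentrations; inactive = basal response, no inhibition.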

Target: Tyrosyl-DNA phosphodiesterase 1 (Homo sapiens) (UniProt Q9NUW8)
Assay: Gel-Based Assay for Inhibitors of Tyrosyl-DNA Phosphodiesterase (TDP1)
Details: recombinant TDP1, 32P-DNA substrate gel cleavage
Text: Assay Overview: Human tyrosyl-DNA phosphodiesterase I (Tdp1) is a rational anticancer target because this enzyme is involved in the repair of DNA lesions created by the trapping of human DNA topoisomerase I (Top1) following treatment by anticancer agents such as camptothecins. Recombinant Tdp1 was expressed and purified from E. coli in the laboratory (Anthony et al, Nucleic Acids Research, 2007, Vol. 35, 4474-4484). See below for assay protocol. NIH Molecular Libraries Probe Production Network [MLPCN] NIH Chemical Genomics Center [NCGC] Assay Provider: Yves Pommier and Christophe Marchand, National Cancer Institute
5'-32P-labeled DNA substrate (1 nmol/L; N14Y; 5'-GATCTAAAAGACTT-pY-3') was incubated with 0.2 nmol/L recombinant Tdp1 in the absence or presence of inhibitor for 15 min at room temperature in an assay buffer containing 1X PBS, pH 7.4, 80 mmol/L KCl and 0.01% Tween-20. Reactions were terminated by the addition of 1 volume of gel loading buffer [99.5% (v/v) formamide, 5 mmol/L EDTA, 0.01% (w/v) xylene cyanol, and 0.01% (w/v) bromophenol blue]. Samples were subjected to a 16% denaturing PAGE and gels were exposed after drying to a PhosphorImager screen (GE Healthcare). Gel images were scanned using a Typhoon 8600 (GE Healthcare) and densitometric analyses were performed using the ImageQuant software (GE Healthcare).

Tyrosyl-DNA phosphodiesterase 1 (Homo sapiens), sequence (Q9NUW8 whole entry, looked up): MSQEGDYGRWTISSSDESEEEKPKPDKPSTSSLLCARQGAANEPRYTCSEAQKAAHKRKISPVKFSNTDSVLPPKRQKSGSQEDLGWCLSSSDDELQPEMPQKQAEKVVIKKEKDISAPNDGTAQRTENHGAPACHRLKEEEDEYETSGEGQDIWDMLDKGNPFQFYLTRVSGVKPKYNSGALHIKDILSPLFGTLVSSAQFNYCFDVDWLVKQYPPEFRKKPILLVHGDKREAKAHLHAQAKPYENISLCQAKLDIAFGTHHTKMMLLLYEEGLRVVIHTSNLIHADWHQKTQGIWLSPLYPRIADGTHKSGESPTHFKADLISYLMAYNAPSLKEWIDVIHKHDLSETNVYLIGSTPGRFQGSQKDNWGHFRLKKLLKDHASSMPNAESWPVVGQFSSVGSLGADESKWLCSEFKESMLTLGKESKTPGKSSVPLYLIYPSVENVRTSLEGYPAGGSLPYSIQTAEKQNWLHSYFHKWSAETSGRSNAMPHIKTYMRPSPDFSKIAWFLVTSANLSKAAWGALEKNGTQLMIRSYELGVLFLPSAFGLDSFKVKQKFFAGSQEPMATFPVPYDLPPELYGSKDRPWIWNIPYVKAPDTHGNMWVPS

| SMILES | outcome | Potency |
| --- | --- | --- |
| CCc1cccc(Nc2nn3c(=O)c4ccccc4nc3s2)c1 | inactive | – |
| COc1ccc2c(=O)n3nc(Nc4ccc5c(c4)CCC5)sc3nc2c1 | – | 11 µM (active) |
| Nc1ccc2c(=O)n3nc(Nc4ccc5c(c4)CCC5)sc3nc2c1 | inactive | – |
| O=c1c2ccccc2nc2sc(Nc3ccc(Br)cc3)nn12 | inactive | – |
| O=c1c2ccccc2nc2sc(Nc3cccc(C(F)(F)F)c3)nn12 | inactive | – |
| Cc1ccc(Nc2nn3c(=O)c4ccccc4nc3s2)cc1C | – | 10 µM (active) |
| O=c1c2ccccc2nc2sc(Nc3ccc4c(c3)OCO4)nn12 | – | 12 µM (active) |
| CC(C)N1Cc2ccc(Nc3nn4c(=O)c5ccccc5nc4s3)cc2C1 | – | 22 µM (active) |
| CN1CCN(c2cccc(Nc3nn4c(=O)c5ccccc5nc4s3)c2)CC1 | inactive | – |
| CN(C)c1ccc2c(=O)n3nc(Nc4ccc5c(c4)CCC5)sc3nc2c1 | inactive | – |
| O=c1c2ccccc2nc2sc(Nc3ccc(F)cc3)nn12 | inactive | – |
| O=c1c2ccccc2nc2sc(Nc3ccc4c(c3)CCC4)nn12 | – | 2.5 µM (active) |
| Cc1cccc(Nc2nn3c(=O)c4ccccc4nc3s2)c1 | – | 10 µM (active) |
| O=c1c2ccccc2nc2sc(Nc3cccc(-c4ccncc4)c3)nn12 | – | 11 µM (active) |
| COc1cccc(Nc2nn3c(=O)c4ccccc4nc3s2)c1 | – | 100 µM (active) |
| O=c1c2ccccc2nc2sc(Nc3ccc4c(c3)CNC4)nn12 | – | 100 µM (active) |
| O=c1c2ccccc2nc2sc(Nc3cccc(Br)c3)nn12 | inactive | – |
| CN(c1ccc2c(c1)CCC2)c1nn2c(=O)c3ccccc3nc2s1 | inactive | – |
| O=c1c2ccccc2nc2sc(Nc3cccc(Cl)c3)nn12 | – | 7.4 µM (active) |
| O=c1c2ccccc2nc2sc(Nc3ccccc3)nn12 | – | 100 µM (active) |
| O=c1c2ccc(C(F)(F)F)cc2nc2sc(Nc3ccc4c(c3)CCC4)nn12 | – | 12 µM (active) |
| O=c1c2ccc([N+](=O)[O-])cc2nc2sc(Nc3ccc4c(c3)CCC4)nn12 | – | 37 µM (active) |
| O=c1c2ccc(Br)cc2nc2sc(Nc3ccc4c(c3)CCC4)nn12 | – | 1.1 µM (active) |
| O=c1c2ccccc2nc2sc(Nc3cccc4ccccc34)nn12 | – | 14 µM (active) |
| CC(C)(C)NS(=O)(=O)c1cccc(Nc2nn3c(=O)c4ccccc4nc3s2)c1 | – | 34 µM (active) |
